About 3,700 (7%) of roughly 53,000 sequences were called active. The entries come from a sample that favours actives as a whole. Values without a mark were called inactive.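 Rule for the calls: active = gene knockdowns whose robust z-score for IL-1 alpha signal is at least 2 or at most -2, so actives lie on both sides; inactive = the rest.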
assay: Components of the Cytosolic LPS Sensing Pathway: Gene Identification via Genome-wide siRNA Screen; conditions: RAW264.7 macrophages, IL-1a HTRF, actives lie on both sides, screened at 100 nM (by protocol), cells primed 5 h with Pam3CSK4 first;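 note: robust z of the log signal after scaling to non-targeting control siRNA wells of the plate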
In short: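 Using IL-1a HTRF as read-out, the screen measured release from RAW264.7 cells after 48h siRNA knockdown (100 nM), 5 h Pam3CSK4 priming and 24 h cytosolic LipidA. Values were expressed relative to negative-control wells as robust z-scores.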

Sequence | z-score
GGAAUUCCACCUAAAAUUGTT against Ttn | 1.32
GGAGUCUCCUUAUAUUAAUTT against Alcam | 0.896
CCAAUGUGCUCAUGCUCUATT against Nodal | 1.06
CCUGUCGUUCCUCCUUACATT against Sec11a | -1.29
GGACUCUUCAGCUUCCAGUTT against Uts2 | -0.0543
CGACUGGAUACCAAAUUACTT against Mtrex | -1.21
GCUGCUGGAAACUAGACUGTT against Cyp2b13 | -1.71
GCCUCAAUGGCACUCAAAUTT against Mdc1 | -0.217
CGCAGAGAAGGACUAUCUUTT against Ush1c | -1.58
CCCACUCCGAUAUACUGCUTT against Olfr447 | 2.2 (active)
GCACAAUUUCGUGUGAGCUTT against Sfxn5 | 0.643
GCCACAACUUAAUUUUCUGTT against Nav3 | -0.305
CGGCAUCAUUCAUUCAUUATT against Pacrgl | 2.01 (active)
AGUGAACAUCGAUCGCAUGTT against Gng8 | 0.937
GGUGGCGGGAGAUGUUUUUTT against Pex6 | 0.85
GGCUCUUUCAACGUAAAUUTT against Fan1 | -2.72 (active)
GGGCCAUUUUAGGUCCUUUTT against Rbm7 | 0.112
GUCACUGUGAUGGGAAAUUTT against Olfr895 | -0.847
CCAAUUAUGUGAGAAGUGATT against Snx24 | 0.463
GGCUGUAAUGAGGACUGAUTT against Ss18l2 | 3.25 (active)
GGUAACUGAUUGCUUAGAUTT against Smndc1 | 0.836
GCUCAGCUGUGGGUAAUACTT against Raver2 | -2.77 (active)

Sequence | z-score
CCUGCAUUAGCAUGUUAGGTT against Gfral | -0.483
GGACAAACAAGUGAAAUACTT against Morf4l1 | 0.209
GCGGUCACACCAAAAGUCATT against Olfr1466 | -1.56
GGUGCCUUCUGUAAACGAGTT against Foxc2 | 2.81 (active)
UUGACUCACCUUCCGAGGUTT against Lce1a1 | 0.0827
GGAGUUGACCACACUGCUUTT against Smtn | -1.09
CCAGAUGCAGUCACAAGUCTT against Klf4 | 0.843
GGUUGUAAAGGAAGAGAAGTT against Lyve1 | 0.397
GGUCAUUUCAAGUGCUAAGTT against Adgra1 | 2.76 (active)
GGAAACCAACUUCAGCCUGTT against Gfra1 | -0.0125
GGUAGGUCGUCGAGAAUACTT against Prss44 | 0.17
CCCAGAACACCGUAUACUUTT against Itga3 | 3.95 (active)
GGAAACCAGAAAAACUGAATT against Parg | 0.653
GCGGGCUUUGCUGAGAUUUTT against Zbtb48 | 0.604
GGACUUUAAAUGCAAUAUCTT against Trps1 | -0.567
GGCCAUAAACAACCAUUUATT against Ppp1r1b | 0.747
GGUAAAAUGAUCCUUAGAATT against Pcdh15 | 0.145
GCAAGAACAUUAUGAAAGUTT against Epb41 | 0.905
GGUGGACAAGGAGAGGACUTT against H2-Q1 | 0.109
GGCCAACUUCGAAGAAAAGTT against Mrpl52 | 0.192
CCUCAGCAAAUAUAUGGCATT against Ccdc7b | 0.0117
GGUAAUGUUCUCCUUUGAATT against Dok1 | 4.89 (active)

Sequence | z-score
CGAAGUGAAGAUUUACAGCTT against Nol10 | -0.106
GGGAUACUUUUUAUUCAGGTT against Nmu | -0.0461
GGAAGGAAGAAGACAAUAATT against Nudt16l1 | -0.438
GGAAUACAGAUUUUUCAGATT against Frmd6 | -1.15
GGAGGAAGACAUUGUGUGUTT against Tnfrsf11b | -0.309
GGACAACAGCAAAACAUCUTT against Atoh1 | -0.757
GGUAUUCUAUAAGCUCCUUTT against Dennd1a | -2.07 (active)
CCUGGCCAUGUCGAAAGAUTT against Pla2g6 | 0.716
GGAUACAGCAGUACAAAUGTT against Ces2c | -0.135
GGCCUCUCAAAAUCUUCCUTT against Galnt11 | -1.46
GCAGACUCUUCCAAGUAAUTT against Lrrc28 | 0.529
GGUUAUAGACAAGAUCGAUTT against Comp | 0.536
AUUACAAGGUUUGUGGAUATT against Gsdmc3 | 0.188
GGAAGGUGUCUGUAAUAUATT against Slamf9 | -0.0451
CCUAUAUCAUCAUGGUUUGTT against Tmx1 | 2.4 (active)
GGAUUUUUCAGAUUCUAGATT against Hs6st2 | 0.375
CCUUCCAACUCUUCUCCUCTT against H2-T3 | 0.915
UUCAUGUAGGUCUACUAUUTT against Olfr203 | -0.104
GGAAUCGGUACUCUUCCACTT against Tcerg1l | 0.26
GGAAGCUUCAAGCCAUGGUTT against Creb3 | -0.919
CGUCUUACACGGUUCAAAGTT against Tbc1d10a | 0.809
CGGUUAGAGCAUUAAGUUCTT against Lias | 0.817

Sequence | z-score
GCUAAACUUAAGUCCAUCATT against Supt7l | -0.592
GGAAAAAUAGGUCGAAUGATT against Arntl | 0.229
GGCUGAUUAGAAUACCUCCTT against Adra2b | 0.352
CCUGGAAUGUAUUUGUUAUTT against Nkain2 | 0.0256
GCUGUCUGAUUCUGAGGUGTT against Slc6a1 | 2 (active)
GCCUGGUCUCACUAUGUAGTT against Hpvc2 | 0.129
GGGAUCAGAAAAGUUAACATT against Acaca | 0.785
CCUUUUAGCUCUGUGUAUUTT against Gldc | -0.0983
GGUUCUUCGGCUUAUGUUGTT against Rgs7bp | 0.537
GGCUAAACUGAAGGAAUUCTT against Fkbp10 | 0.875
CGAACCCUAGCGGAAAUUGTT against Nono | -1.54
CGCGCAGAUGCACCAGAUUTT against 2610028H24Rik | 1.12
GGCCGUCACUACUCUGAAATT against Mgst2 | -2.29 (active)
GGAGAUGGCUAUAUUCUGATT against Lipa | 0.0668
GGAAAAACGUGGUGAACUATT against Zeb2 | 0.7
GGUGGAGAGUGAACAACAATT against Tpr | -1.25
GGAAGUUGAAUACAUUGUCTT against Arntl | 0.127
GGAUCUAGAACAGAAAAUGTT against Stat3 | -1.55
GGUUAUCCAGAGAGAAGGATT against Asxl2 | 0.399
GCUACUGGUUGGGUUGAAGTT against Tbcd | 1.47
GGACAGUUUGAUGAUGCCGTT against Coprs | -2.87 (active)
GGAAAAGAAGUUUAAACGGTT against Svs6 | -0.413

Sequence | z-score
GCAAGUUAAGGAUAUCAUGTT against Katna1 | 1.2
GCAGGACAAGGACAACACUTT against Dyrk2 | -2.1 (active)
GGCUGUGAAUCUGAAGAGCTT against Chrna6 | 0.241
GGGUCUAGAGUGCAUCUUCTT against Krt78 | 0.418
GCUGACCUUCAUUCAUAUATT against Vmn1r27 | -2.06 (active)
GGCCUCCUAUAGACGGGAUTT against Vdac3 | 2.49 (active)
GGGUAUAUUUCCUUCCAGCTT against Dock4 | -0.105
GGUUUCUGCCCAGAGUCUATT against 2010106E10Rik | -2.78 (active)
GGUGUCUUAUGAGCAAUAUTT against Pdcd6 | -1.12
GCGGAAACUCUCGAAAGUGTT against Dhx34 | -1.52
CGUGGAGAUCAUCCACUCATT against Inf2 | -2.44 (active)
GGAGAAAUAGAUUCAGUGATT against Cep170 | -0.839
GGAGCAUAUACAACUCAGCTT against Dis3l | 0.1
GGCAUUCACCAUACAAUGATT against Ufm1 | 0.687
CGGUGAUCAAAGAUAAGAATT against Zkscan5 | -0.936
CCAGCUAAAAAGAUGGUAGTT against Rreb1 | 0.319
GGCUCAGAUCAGAACUACGTT against Inpp4a | -0.129
CGAGAAUAUUCGCCCAACCTT against Erbb3 | 0.682
GGACCAGCUUGAAGCUGAATT against Atl2 | 0.388
GCAAGAGCUGAGUACUCUGTT against Ahsp | -0.522
